Assay outcomes from PubChem BioAssay.
Most compounds without a hit are left out; they make up all but 11% or so of the library.
G9a inh: qHTS Assay for Inhibitors of Histone Lysine Methyltransferase G9a; Histone-lysine N-methyltransferase EHMT2 (Homo sapiens), Q96KQ7; G9a H3K9 monomethylation, AlphaScreen, 2 h; Potency, µM (doses to about 102 µM), inactives show at the top dose activity, negative = inhibition, usual class: inhibitors; actives 8.8% (n = 350,000); AID 504332, 2011; note: potency is the fitted concentration of half-maximal effect; % is set by controls: 0 for no effect and ±100 for the full control effect; nearly all actives have a fitted effect of over 75% in size
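Compounds were preincubated with 20 nM G9a for 15 min, after which biotinylated H3K9 peptide (500 nM) and SAM (20 uM) started a 2 h room-temperature reaction. Monomethylated product was quantified by antibody-based AlphaScreen chemiluminescence.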
L3MBTL1 block: qHTS Assay for the Inhibitors of L3MBTL1 | Lethal(3)malignant brain tumor-like protein 1 (Homo sapiens), Q9Y468 | AlphaScreen L3MBTL1–H3K9me1 peptide binding | Potency, µM (titrated, usually from 57.1 µM), for inactives: at the top dose activity, negative = inhibition, most hits filed as inhibitors | actives 0.66% (n = 230,000); note: potency is the fitted concentration of half-maximal effect; % is set by controls: 0 for no effect and ±100 for the full control effect; nearly all actives have a fitted effect of over 60% in size
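Read-out is AlphaScreen signal from streptavidin donor and nickel chelate acceptor beads (10 ug/mL final each) bridging L3MBTL1 (50 nM) and biotinylated K9-monomethylated H3(1-15) peptide (75 nM), after 30 min compound exposure at room temperature.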
HP1b chromo inh: HTS for Inhibitors of HP1-beta Chromodomain Interactions with Methylated Histone Tails. AID 540317, 2011. actives 0.56% (n = 390,000). Potency, µM (highest dose often 114 µM), inactives show top-dose activity change, negative = inhibition, most hits filed as inhibitors. AlphaScreen HP1-beta / biotin-H3K9me3 peptide binding. Chromobox protein homolog 1 (Homo sapiens), P83916; note: potency is the fitted concentration of half-maximal effect; nearly all actives have a fitted effect of over 70% in size
Target sequence (P83916 whole entry, looked up): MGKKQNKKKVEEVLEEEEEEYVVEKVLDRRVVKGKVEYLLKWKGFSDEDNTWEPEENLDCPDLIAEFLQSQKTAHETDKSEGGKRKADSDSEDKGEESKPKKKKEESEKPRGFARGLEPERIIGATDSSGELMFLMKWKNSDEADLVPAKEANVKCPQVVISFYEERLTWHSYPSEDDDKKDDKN
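HP1-beta protein (50 nM final) preincubated 30 min at room temperature with biotinylated H3(1-18)K9me3 peptide (50 nM) in PBS pH 7.4, 0.01% Tween-20, then compound added for 30 min. AlphaScreen streptavidin donor/nickel chelate acceptor beads (10 ug/mL final), 30 min dark, luminescence read.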
PI5P4Ka inh: qHTS for Inhibitors of phosphatidylinositol 5-phosphate 4-kinase (PI5P4K). PI5P4Kalpha enzyme, ADP-Glo luminescence, 60 min; active compounds read low. max response, %. actives 1.2% (n = 330,000). AID 652105, 2013; active = max response of -50% or lower; inconclusive = between -30% and -50%; inactive = -30% or higher; note: value at the top dose of about 77 µM; % is set by controls: 0 for no effect and ±100 for the full control effect
Target sequence (P48426 whole entry, looked up): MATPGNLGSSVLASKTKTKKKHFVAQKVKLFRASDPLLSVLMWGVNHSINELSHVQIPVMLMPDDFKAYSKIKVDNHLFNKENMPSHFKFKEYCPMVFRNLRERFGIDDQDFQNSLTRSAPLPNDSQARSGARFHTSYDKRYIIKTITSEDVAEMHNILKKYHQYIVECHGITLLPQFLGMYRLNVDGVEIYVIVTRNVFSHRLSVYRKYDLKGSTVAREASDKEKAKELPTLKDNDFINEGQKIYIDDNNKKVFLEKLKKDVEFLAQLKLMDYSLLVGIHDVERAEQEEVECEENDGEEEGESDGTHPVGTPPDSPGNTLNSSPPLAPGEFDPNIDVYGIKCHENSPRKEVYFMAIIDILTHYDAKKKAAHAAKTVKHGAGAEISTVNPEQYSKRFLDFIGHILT
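Human PI5P4Kalpha with substrate in 0.038 M HEPES pH 7.4, 0.28 mM EGTA, 0.1% CHAPS, 5% DMSO; reaction started with 5 microM ATP (final), 60 min at room temperature. ADP formed read by ADP-Glo luminescence.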
JMJD2A Tudor: qHTS Assay for Inhibitors of JMJD2A-Tudor Domain; AlphaScreen JMJD2A-Tudor / H3K4me3 peptide binding; AID 504339, 2011; actives 4.4% (n = 390,000); Lysine-specific demethylase 4A (Homo sapiens), O75164; Potency, µM (series often up to 114 µM), for inactives: at the highest dose activity change, negative = inhibition, usual class: inhibitors; note: potency is the fitted concentration of half-maximal effect; % is set by controls: 0 for no effect and ±100 for the full control effect; nearly all actives have a fitted effect of over 50% in size
BAZ2B block: qHTS Assay for Inhibitors of BAZ2B; Potency, µM (series often up to 114 µM), for inactives: at the top dose activity change, negative = inhibition, most hits filed as inhibitors; AID 504333, 2011; AlphaScreen BAZ2B-H3K14Ac peptide displacement; actives 4.4% (n = 360,000); note: potency is the fitted concentration of half-maximal effect; % is set by controls: 0 for no effect and ±100 for the full control effect; nearly all actives have a fitted effect of over 60% in size
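Inhibition is scored as reduced AlphaScreen emission. The BAZ2B/b-H3(5-23)K14Ac complex (50 nM each) in PBS pH 7.4, 0.01% Tween-20 meets compound (up to 110 uM) for 30 min at RT before bead addition.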
* marks the source's active call; other numbers are inactive results; ? = inconclusive; . = not tested or not shown; [ ] = dose if it differs, or a comment. Unless noted, calls come from the whole dose curve; as a rule, active = well fitted inhibition curve with a large enough effect; inconclusive = small, poorly fitted or top-dose-only effect; inactive = no such curve, though single readings can be large or run the other way.

SMILES	G9a inh	L3MBTL1 block	HP1b chromo inh	PI5P4Ka inh	JMJD2A Tudor	BAZ2B block
Cc1nc(CNC(=O)CC2C(=O)NCCN2Cc2ccc(F)cc2)cs1 (stereo not given)	50µM*	.	53%	-4	0%	-20%
COc1cccc(-n2c(SCC(=O)Nc3nnc(C)s3)nc3c([nH]c4ccccc43)c2=O)c1	3%[59 µM]	.	26%[57 µM]	.	50µM*	2%
Cc1cccc(CSc2nnc3[nH]c(=O)cc(-c4ccccc4)n23)c1	1%[59 µM]	.	55%	.	-12%	0%
O=C(NC(=S)NNC(=O)c1ccccc1O)c1ccccc1	32µM*	.	6%	-3	32µM*	?
COc1ccc2nc(SCC(=O)NCc3ccc(OC)c(OC)c3)[nH]c2c1	-8%[59 µM]	.	5%	-11	89µM*	-3%
S=C(c1c[nH]c2ccccc12)N1CCOCC1	11µM*	-10%	?	3	-26%	-20%
CC1CCN(S(=O)(=O)c2ccc3c(c2)oc(=O)n3CC(=O)NCc2ccc(F)cc2)CC1	-20%[59 µM]	.	27%	.	-19%	-29%
COc1ccc(N2CCN(S(=O)(=O)CCNC(=O)c3c(F)cccc3Cl)CC2)cc1	-32%[59 µM]	.	22%[57 µM]	.	-4%	-17%
CCNC(=O)Nc1ccc(-n2nc(C)c(C(=O)OCC)c2C)nc1	-1%	9%	0%	-25	20µM*	-21%
Cc1nn(-c2ccccc2)c2c1N(CC(=O)N1CCN(c3cccc(Cl)c3)CC1)C(=O)CS2	-4%[59 µM]	.	?	.	-29%	-7%
C#CCOCCOCCOCCNc1nc(N2CCN(C(=O)C([C@@H](C)CC)n3cc(C(N)CO)nn3)CC2)nc(N2CCN(C(=O)C([C@@H](C)CC)n3cc(C(N)COC(=O)C(F)(F)F)nn3)CC2)n1 (stereo not given in full)	.	.	21%	-3	79µM*	.
Nc1nc2c(c(=O)[nH]1)C(c1cccc3ccccc13)C1=C(N2)c2ccccc2C1=O (stereo not given)	35µM*	.	-34%	-19	?	-10%
CCc1ccccc1NC(=O)CC(NCc1ccccc1)C(=O)O (stereo not given)	28µM*	.	21%	2	?	-17%[57.1 µM]
O=C(NCCSc1c(-c2ccc(Br)cc2)[nH]c2ccccc12)c1ccc(S(=O)(=O)N2CCOCC2)cc1	-8%[59 µM]	.	32%	.	-14%	-4%
COc1cc2[nH]c(=O)n(Cc3ccc(C(=O)N4CCN(c5cccc(C)c5C)CC4)cc3)c(=O)c2cc1OC	-28%[59 µM]	.	13%	.	-18%	-4%
COc1cc(NC2c3ccccc3C(=O)N2Cc2ccccc2Cl)cc(OC)c1 (stereo not given)	-28%	-25%	29%	4	-34%	-31%
CN(C)S(=O)(=O)c1ccc(C(=O)OCC(=O)NCc2ccco2)cc1	50µM*	?	20%	-11	-10%[11.4 µM]	50µM*
Cc1noc(C)c1-c1ccc2ncnc(N3CCOCC3)c2c1	4%[0.501 µM]	.	.	.	.	.
N#Cc1ccc(/C=C/C(=O)c2cccnc2)cc1	25µM*	6%	17%	0	-28%	.
O=c1oc2ccccc2c(N2CCCC2)c1CN1CCCC1	56µM*	.	35%	.	-11%	-1%
CCc1ccc(-n2c(CCC(=O)O)ccc2-c2cccs2)cc1	10µM*	.	?	.	?	?
Cn1cccc1-c1nc2ccc(NC(=O)c3ccco3)cc2[nH]1	?	.	?	-1	?	50µM*
CCn1c(SCC(=O)c2ccc(O)c(O)c2)nnc1-c1ccc(C)cc1	10%[2.33 µM]	?	-10%	?	28µM*	?
O=C(NCCc1ccccc1)c1ccc(CSc2nc3ccncc3n2Cc2ccccc2F)cc1	?	.	52%	.	-16%	-4%
COc1ccc(NC(=O)C(CC(C)C)NC(=O)C2CCCCC2)cc1 (stereo not given)	-9%[59 µM]	.	8%	.	-29%	-13%
SMILES	G9a inh	L3MBTL1 block	HP1b chromo inh	PI5P4Ka inh	JMJD2A Tudor	BAZ2B block
O=C1CC(N2CCC(c3nc4ccccc4[nH]3)CC2)C(=O)N1c1ccccc1F (stereo not given)	35µM*	4%[11.4 µM]	-4%	-23	-19%	-22%
COc1ccc(S(=O)(=O)N2CCCN(CC(=O)Nc3ccc(OC)cc3OC)CC2)cc1	5%[59 µM]	.	22%	.	-21%	-28%
COc1ccccc1C(OC(=O)c1cccs1)C(=O)NCc1ccco1 (stereo not given)	45µM*	-9%	19%	.	-23%	?
O=C(O)CCCCCNC(=O)Nc1ccc2c(c1)OCCO2	30%[59 µM]	.	23%	5	-10%	7%
O=C(CSc1nnc(NC(=O)c2ccccc2F)s1)NCC1CCCO1 (stereo not given)	14µM*	.	10%	-14	?	-5%
c1ccc(-c2nccc(-c3ccco3)n2)nc1	?	-27%	32%	1	?	32µM*
COc1ccc(-c2nnc(OCc3nc4ccccc4n3C)c3ccccc23)cc1	-1%[59 µM]	0%	3%	-22	50µM*	-35%
CCS(=O)(=O)c1ccc(OC)c(N=Nc2ccc(O)c3ncccc23)c1	14µM*	.	-2%	1	40µM*	8.9µM*
CSc1nc(Nc2ccc(Cl)cc2)c(C#N)c(=O)[nH]1	-9%	-2%	53%	-18	-11%	-6%
O=C(CCN1C(=O)/C(=C/c2ccco2)SC1=S)Nc1ccc(O)cc1C(=O)O	28µM*	.	18µM*	-63*	28µM*	50µM*
Cc1nc(C(F)(F)F)c(C(=O)N/N=C(\N)c2cccnc2)s1	29%	.	10%	-1	28µM*	79µM*
CCOC(=O)c1c(C)nn(-c2ccc(NC(=O)c3cccs3)cc2)c1C	-11%[12.7 µM]	.	40%	4	-13%	-3%
O=C(c1ccncc1)N1N=C(c2ccc(Cl)cc2)CC1c1ccccc1O (stereo not given)	20µM*	.	-11%	-12	?	?
COc1cc(OC)cc(C(=O)N2CCC(c3ccncc3)CC2)c1	-6%[59 µM]	.	36%	.	4%	0%
COc1ccccc1CNC(=O)CSc1nc2nc(C)c(Cc3ccccc3Cl)c(C)n2n1	-22%[59 µM]	.	32%	.	-14%	-7%
COc1cccc(NC(=O)CN(C)C(=O)Cc2ccc3c(c2)CCC3)c1	?	-2%	14%	-3	-8%	8%
CCCCN1CCc2c([nH]c3c(C)cccc23)C1=O	-23%[59 µM]	-12%	?	?	20µM*	-20%
CCN1CCN(c2csc3ccc(C)cc3c2=O)CC1	-37%[59 µM]	.	20%[57 µM]	.	-19%	?
O=C(O)c1cnn2cc(-c3[nH]ncc3[N+](=O)[O-])cnc12	?	-1%	4%	-24	22µM*	?
